# Measurements from PubChem BioAssay (EPA / NIEHS).
# Records with an inconclusive call do not appear. The source made the active and inactive calls. Rule for the calls, unless noted: active = hit-call score of the fitted dose curve at least 0.9, where 1 is the maximum; inactive = score below 0.9.
# How the values were obtained:
# [1] = IUF_NPC2c_oligodendrocyte_migration_120hr: Leibniz Research Institute for Environmental Medicine (IUF) 120-hour Neural Progenitor Cell Migration Assay for Oligodendrocyte Migration (NPC2c) (AID 2284297);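 note: O4-positive oligodendrocyte migration distance divided by radial glia migration distance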
# How it was run: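 hNPC spheres (GW 16-19 cortex), PDL/laminin, DMEM/F12 3:1 + 1% N2, 37C. Dosing day 0–5, half feed day 3, DMSO ≤0.1%. Fixed 120 h; O4 ICC + Hoechst, HCI. Readout: mean oligodendrocyte distance from sphere edge / radial glia distance.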
# [2] = IUF_NPC2a_radial_glia_migration_120hr: Leibniz Research Institute for Environmental Medicine (IUF) 120-hour Neural Progenitor Cell Migration Assay for Radial Glia Migration (NPC2a) (AID 2284298)
# How it was run: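 Hoechst-stained nuclei imaged at 120 h; algorithm maps sphere core by densest nuclei, sets migration edge at density threshold, gives radial glia migration distance (um) per well vs DMSO. hNPC spheres (0.3 mm), PDL/laminin, DMEM/F12 3:1 + 1% N2.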
# [3] = IUF_NPC2a_radial_glia_migration_72hr: Leibniz Research Institute for Environmental Medicine (IUF) 72-hour Neural Progenitor Cell Migration Assay for Radial Glia Migration (NPC2a) (AID 2284299)
# How it was run: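 Spheres of human primary neural progenitors migrate on poly-D-lysine/laminin under compound exposure at 37C, 5% CO2. The 72 h radial glia migration distance comes from brightfield images, measured manually.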
# [4] = IUF_NPC2b_neuronal_migration_120hr: Leibniz Research Institute for Environmental Medicine (IUF) 120-hour Neural Progenitor Cell Migration Assay for Neuron Migration (NPC2b) (AID 2284300)
# How it was run: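 hNPC spheres, PDL/laminin, DMEM:F12 3:1 + 1% N2, 37C/5% CO2; 7 concentrations + solvent control (DMSO ≤0.1%), 5 d exposure, half-feed day 3. Fix 120 h, TUBB3 ICC, HCI: mean neuron migration distance ÷ glia distance.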
# [5] = IUF_NPC5_oligodendrocyte_differentiation_120hr: Leibniz Research Institute for Environmental Medicine (IUF) 120-hour Oligodendrocyte Differentiation Assay (NPC5) (AID 2284304; active = hit-call score of the fitted dose curve at least 0.9, where 1 is the maximum;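 note: primary human fetal neural progenitor spheres plated to migrate and differentiate; share of O4-positive cells among Hoechst nuclei found by CNN image analysis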)
# How it was run: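 hNPC spheres, fetal cortex GW 16-19; PDL/laminin, DMEM:F12 3:1 + 1% N2, 37C/5% CO2; 7 concentrations + solvent control, 5 d exposure, half-change day 3. Readout: %O4+ of Hoechst+ nuclei in migration area, CNN classification; DMSO baseline.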
# [6] = IUF_NPC4_neurite_area_120hr: Leibniz Research Institute for Environmental Medicine (IUF) 120-hour Neuronal Morphology Assay for Neurite Area (NPC4) (AID 2284305; active = hit-call score of the fitted dose curve at least 0.9, where 1 is the maximum)
# How it was run: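 Neurite area (pixels, nuclei excluded) of TUBB3-positive neurons from hNPC spheres differentiating 5 days under continuous exposure at 37 C, 5% CO2. High-content imaging; loss of signal versus DMSO control across 7 concentrations.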
# [7] = read-out: Decorin, DCN (gene 1634); experiment: BSK_MyoF_Decorin: BioMAP Diversity Plus: MyoF Assay for Decorin Biomarker Activity (AID 2284265); conditions: primary human lung fibroblasts
# How it was run: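 ELISA readout of decorin, 24 h post-dosing; primary human lung fibroblast (MyoF) culture; gain-of-signal fit vs DMSO baseline.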
# [8] = BSK_MyoF_SRB: Viability Assessment in the BioMAP Diversity Plus: MyoF Assay (AID 2284267); conditions: primary human lung fibroblasts;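 note: total protein by SRB absorbance in parallel cultures as cytotoxicity measure; cells assessed 24 h after compound addition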
# Description: BSK_MyoF is a cell-based, multiplexed-readout assay that uses lung fibroblasts, […], with measurements taken at 24 hours after chemical dosing in a microplate: 96-well plate.BSK_MyoF_SRB is an assay component measured in the BSK_MyoF assay. It measures 0.1% sulforhodamine related to cell death using Sulforhodamine staining technology.Data from the assay component BSK_MyoF_SRB was analyzed at the endpoint, BSK_MyoF_SRB, in the positive analysis fitting direction relative to DMSO as the negative control and baseline of activity. Using a type of viability reporter, gain or loss-of-signal activity can be used to understand protein changes. […]
# The levels of cell surface (or secreted, indicated by the prefix "s") biomarker endpoints were measured by ELISA. Overt cytotoxicity to cells in confluent adherent cultures (all systems other than the BT system) was assessed by measuring total protein levels using sulforhodamine B (SRB) staining in parallel cultures at the time of biomarker measurements, indicated as SRB endpoints. For proliferation assays for adherent cell types, individual cell types are cultured at sub-confluence and relative cell numbers quantified by SRB staining at time points optimized for each system (48 h: 3C and CASM3C systems; 72 h: BT and HDF3CGF systems; 96 h: SAg system). […] Plates were read after 6 h.
# [9] = read-out: Matrix Metallopeptidase 1 (MMP1), MMP1 (gene 4312); experiment: BSK_MyoF_MMP1: BioMAP Diversity Plus: MyoF Assay for Matrix Metallopeptidase 1 (MMP1) Biomarker Activity (AID 2284268); conditions: primary human lung fibroblasts
# How it was run: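 Cells: human lung fibroblasts. Exposure: 24 h chemical dosing. Detection: ELISA for MMP1. Analysis: upward fitting against DMSO negative control.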
# [10] = read-out: TIMP metallopeptidase inhibitor 1 (TIMP1), TIMP1 (gene 7076); experiment: BSK_MyoF_TIMP1: BioMAP Diversity Plus: MyoF Assay for TIMP metallopeptidase inhibitor 1 (TIMP1) Biomarker Activity (AID 2284269); conditions: primary human lung fibroblasts
# How it was run: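 ELISA read-out of TIMP-1 from primary human lung fibroblast cultures 24 h after compound dosing; gain of signal relative to DMSO vehicle baseline defines activity.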
structure (smiles),measurement,setting,value
CCCCOC(=O)c1ccccc1C(=O)OCCCC,outcome,[1],inactive
same,outcome,[2],inactive
same,outcome,[3],inactive
same,outcome,[4],inactive
CNC(=O)ON=CC(C)(C)SC,outcome,[1],inactive
same,outcome,[2],inactive
same,outcome,[3],inactive
same,outcome,[4],inactive
same,outcome,[5],inactive
same,outcome,[6],inactive
CCOc1cc(Oc2ccc(C(F)(F)F)cc2Cl)ccc1[N+](=O)[O-],outcome,[1],inactive
same,outcome,[2],inactive
same,outcome,[3],inactive
same,outcome,[4],inactive
same,AC50,[5],5.26 µM (active)
same,outcome,[6],inactive
N#Cc1nn(-c2c(Cl)cc(C(F)(F)F)cc2Cl)c(N)c1S(=O)C(F)(F)F (configuration not stated),outcome,[1],inactive
same,AC50,[2],18.8 µM (active)
same,outcome,[3],inactive
same,outcome,[4],inactive
same,AC50,[5],1.99 µM (active)
same,AC50,[6],14.3 µM (active)
CCCCC(CC)COC(=O)c1ccccc1C(=O)OCC(CC)CCCC (configuration not stated),outcome,[1],inactive
same,outcome,[2],inactive
same,outcome,[3],inactive
same,outcome,[4],inactive
same,outcome,[5],inactive
COP(N)(=O)SC (configuration not stated),outcome,[1],inactive
same,outcome,[2],inactive
same,outcome,[3],inactive
same,outcome,[4],inactive
same,outcome,[5],inactive
same,outcome,[6],inactive
CN(C)C(=S)SSC(=S)N(C)C,AC50,[1],28.1 µM (active)
same,AC50,[2],47.3 µM (active)
same,AC50,[3],11.4 µM (active)
same,AC50,[4],58.7 µM (active)
same,AC50,[5],26 µM (active)
same,AC50,[6],27.5 µM (active)
COC(=O)N(OC)c1ccccc1COc1ccn(-c2ccc(Cl)cc2)n1,outcome,[1],inactive
same,AC50,[2],3.18 µM (active)
same,AC50,[3],3.44 µM (active)
same,outcome,[4],inactive
same,AC50,[5],2.16 µM (active)
same,AC50,[6],0.167 µM (active)
CO/C=C(/C(=O)OC)c1ccccc1Oc1cc(Oc2ccccc2C#N)ncn1,outcome,[1],inactive
same,outcome,[2],inactive
same,outcome,[3],inactive
same,outcome,[4],inactive
same,outcome,[5],inactive
same,outcome,[6],inactive
CCOC(=O)CC(SP(=S)(OC)OC)C(=O)OCC (configuration not stated),outcome,[1],inactive
same,outcome,[2],inactive
same,outcome,[3],inactive
same,outcome,[4],inactive
same,outcome,[6],inactive
CC(C)(C)c1ccc(CSc2cnn(C(C)(C)C)c(=O)c2Cl)cc1,outcome,[1],inactive
same,AC50,[2],3.31 µM (active)
same,outcome,[3],inactive
same,outcome,[4],inactive
same,AC50,[5],0.0866 µM (active)
same,outcome,[6],inactive
COc1cnc(OC)n2nc(NS(=O)(=O)c3c(OCC(F)F)cccc3C(F)(F)F)nc12,outcome,[7],inactive
same,outcome,[8],inactive
same,outcome,[9],inactive
same,outcome,[10],inactive
C=CC1(C)OC(=O)N(c2cc(Cl)cc(Cl)c2)C1=O (configuration not stated),outcome,[1],inactive
same,outcome,[2],inactive
same,outcome,[3],inactive
same,outcome,[4],inactive
same,outcome,[5],inactive
COP(=S)(OC)Oc1nc(Cl)c(Cl)cc1Cl,outcome,[1],inactive
same,outcome,[2],inactive
same,outcome,[3],inactive
same,outcome,[4],inactive
same,outcome,[5],inactive
Cc1ccc(-c2c(Cl)nc(C#N)n2S(=O)(=O)N(C)C)cc1,AC50,[1],23.9 µM (active)
same,AC50,[2],33.6 µM (active)
same,AC50,[3],25.9 µM (active)
same,AC50,[4],30.8 µM (active)
same,AC50,[5],33.9 µM (active)
same,AC50,[6],26.1 µM (active)
